Measurements from the supplement of paper PMC9262897, “Low-cost anti-mycobacterial drug discovery using engineered E. coli” (Nature Communications, 2022).
Counter-ions that a name gives are not always drawn. ± gives the standard deviation of the averaged measurements.

What follows are compounds tested on E. coli TESEC Mtb Alr (assay: growth (OD600 after 10 h); higher = more growth (less inhibition)). Conditions: arabinose 1000 nM; compound 0.1 mM; raw OD600 reference: median of DMSO wells 0.294, cell-free background 0.041.
Method: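 TESEC Mtb Alr E. coli, or the Alr+ wild-type control, in 384-well plates with Prestwick library compounds at 0.1 mM and 1% DMSO, across arabinose induction levels of 1E3 to 1E7 nM. Growth is read as OD600 after 10 h at 37 °C in triplicate biological replicates.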
Work on `CN1CCCC(n2nc(Cc3ccc(Cl)cc3)c3ccccc3c2=O)CC1` (stereo not given) [Azelastine HCl] yielded a growth of 0.19 ± 0.011. With `COC(=O)Nc1nc2ccc(SC(C)C)cc2[nH]1` [Methiazole] the growth was 0.278 ± 0.0056. `CCCCNC(=O)NS(=O)(=O)c1ccc(C)cc1` [Tolbutamide] gave a growth of 0.295 ± 0.005. `CS(=O)(=O)OCCCCOS(C)(=O)=O` [Busulfan] was tested, and the growth was 0.287 ± 0.025. For `Fc1ccc([C@@H]2CCNC[C@H]2COc2ccc3c(c2)OCO3)cc1` [Paroxetine Hydrochloride], the growth was 0.172 ± 0.01. For `CC1(C)O[C@@H]2C[C@H]3[C@@H]4C[C@H](F)C5=CC(=O)C=C[C@]5(C)[C@H]4[C@@H](O)C[C@]3(C)[C@]2(C(=O)CO)O1` [Flunisolide], the growth was 0.297 ± 0.0098. With `CNCCc1ccccn1` [Betahistine mesylate] the growth was 0.302 ± 0.006. With `CC(C(=O)O)c1ccc(C(=O)c2cccs2)cc1` (stereo not given) [Suprofen] the growth was 0.263 ± 0.015. `CCCCCCCCNC(C)C(O)c1ccc(SC(C)C)cc1` (stereo not given) [Suloctidil] showed a growth of 0.0398 ± 0.0011. Work on `CCCc1cc(C(N)=S)ccn1` [Prothionamide] yielded a growth of 0.295 ± 0.0059. In the case of `CCC[C@@H]1C[C@@H](C(=O)N[C@@H]([C@H]2O[C@H](SC)[C@H](O)[C@@H](O)[C@H]2O)[C@@H](C)O)N(C)C1` [Lincomycin hydrochloride], the growth is reported as 0.122 ± 0.011. With `C[C@]12CC[C@@H]3c4ccc(O)cc4C[C@@H](CCCCCCCCC[S+]([O-])CCCC(F)(F)C(F)(F)F)[C@H]3[C@@H]1CC[C@@H]2O` (stereo not given in full) [Fulvestrant] the growth was 0.296 ± 0.016. For `CN(C)CCCSC(=N)N` [Dimaprit dihydrochloride], the growth was 0.308 ± 0.011. For `CN1CCN(c2c(F)cc3c(=O)c(C(=O)O)cn4c3c2SCC4)CC1` [Rufloxacin], the growth was 0.0429 ± 0.001. Compound `CC(=O)OCC(=O)[C@@]1(OC(C)=O)[C@@H](C)C[C@H]2[C@@H]3C[C@H](F)C4=CC(=O)C=C[C@]4(C)[C@@]3(F)[C@@H](O)C[C@@]21C` [Diflorasone Diacetate] has a growth of 0.178 ± 0.0085. `CS(=O)(=O)c1ccc([C@@H](O)[C@@H](CO)NC(=O)C(Cl)Cl)cc1` [Thiamphenicol] was tested, and the growth was 0.0511 ± 0.0029. In the case of `CSc1nc2cc(Cl)c(Oc3cccc(Cl)c3Cl)cc2[nH]1` [Triclabendazole], the growth is reported as 0.0531 ± 0.0014. `CC(C)(CO)C(O)C(=O)NCCCO` (stereo not given) [Panthenol (D)] showed a growth of 0.296 ± 0.01. With `Cc1onc(-c2ccccc2Cl)c1C(=O)N[C@@H]1C(=O)N2[C@@H]1SC(C)(C)[C@@H]2C(=O)O` [Cloxacillin sodium salt] the growth was 0.288 ± 0.018. Work on `OCCN(CCO)c1nc(N2CCCCC2)c2nc(N(CCO)CCO)nc(N3CCCCC3)c2n1` [Dipyridamole] yielded a growth of 0.0575 ± 0.0086. `CN(C)CCN(Cc1ccc(Cl)cc1)c1ccccn1` [Chloropyramine hydrochloride] was tested, and the growth was 0.245 ± 0.0086. `CCCCOC(=O)c1ccc(N)cc1` [Butamben] gave a growth of 0.23 ± 0.018. `Nc1c(Br)cc(Br)cc1CN[C@H]1CC[C@H](O)CC1` [Ambroxol hydrochloride] gave a growth of 0.256 ± 0.014. For `C[C@]12CC[C@@H]3c4ccc(OS(=O)(=O)O)cc4CC[C@H]3[C@@H]1CCC2=O` [Estropipate], the growth was 0.277 ± 0.011. For `CC(NCCC(c1ccccc1)c1ccccc1)c1ccccc1` (stereo not given) [Fendiline hydrochloride], the growth was 0.0413 ± 0.0034. `C[C@@H]1C[C@H]2[C@@H]3C[C@H](F)C4=CC(=O)C=C[C@]4(C)[C@@]3(F)[C@@H](O)C[C@]2(C)[C@@]1(O)C(=O)COC(=O)C(C)(C)C` [Flumethasone pivalate] was tested, and the growth was 0.271 ± 0.028. `COc1cc(C(=O)NC2CCCNC2)cc(OC)c1OC` (stereo not given) [Troxipide] was tested, and the growth was 0.286 ± 0.012. `COCCc1ccc(OCC(O)CNC(C)C)cc1` (racemic) [Metoprolol-(+,-) (+)-tartrate salt] showed a growth of 0.306 ± 0.018. Compound `CC(Oc1c(Cl)cccc1Cl)C1=NCCN1` (stereo not given) [Lofexidine] has a growth of 0.27 ± 0.0089. For `N#CC(c1ccc(Cl)cc1)c1c(Cl)cc(-n2ncc(=O)[nH]c2=O)cc1Cl` (stereo not given) [Diclazuril], the growth was 0.0423 ± 0.004. For `Cc1cc(C(C)(C)CC(C)(C)C)ccc1OCCOCC[N+](C)(C)Cc1ccccc1` [Methyl benzethonium chloride], the growth was 0.0483 ± 0.0025. Work on `CC(=O)CC(c1ccc([N+](=O)[O-])cc1)c1c(O)c2ccccc2oc1=O` (stereo not given) [Acenocoumarol] yielded a growth of 0.298 ± 0.0045. Work on `COCC1=C(C(=O)OC(C)OC(=O)OC(C)C)N2C(=O)[C@@H](NC(=O)/C(=N\OC)c3csc(N)n3)[C@H]2SC1` (stereo not given in full) [Cefpodoxime proxetil] yielded a growth of 0.116 ± 0.0091. Work on `CC(=O)OCC(=O)[C@@]12OC(C)(C)O[C@@H]1C[C@H]1[C@@H]3C[C@H](F)C4=CC(=O)C=C[C@]4(C)[C@@]3(F)[C@@H](O)C[C@@]12C` [Fluocinonide] yielded a growth of 0.279 ± 0.012. Compound `COc1ccc([C@@H]2Sc3ccccc3N(CCN(C)C)C(=O)[C@@H]2OC(C)=O)cc1` [Diltiazem hydrochloride] has a growth of 0.239 ± 0.01. In the case of `CC(=O)N[C@@H](CC(=O)N[C@@H](CCC(=O)O)C(=O)O)C(=O)O` [Spaglumic acid], the growth is reported as 0.289 ± 0.013. `Cc1ccnc(NS(=O)(=O)c2ccc(N)cc2)n1` [Sulfamerazine] was tested, and the growth was 0.293 ± 0.013. With `N=c1nc(N2CCCCC2)cc(N)n1O` [Minoxidil] the growth was 0.28 ± 0.0067. For `COc1ccc2c(c1)c(CC(=O)O)c(C)n2C(=O)c1ccc(Cl)cc1` [Indomethacin], the growth was 0.186 ± 0.008. With `CN1CC2c3ccccc3Oc3ccc(Cl)cc3C2C1` (stereo not given) [Asenapine maleate] the growth was 0.159 ± 0.012.
